Reference: the supplement of paper PMC10849652
Targets with a hit are over-represented here; the source holds about 7,900 in all. About 0.6% of all pairs of compound and target were hits.

Tests used:
Assay in all cases: log2 fold change, soluble protein after heating vs DMSO (PISA); higher = thermal stabilisation; K562 cells, 10 uM, 30 min; active = over 0.2 and 3.5 SD of the protein, either way, in both replicates (recomputed)
[1] = compound: CNC(=O)C1=CC=CC=C1NC2=NC(=NC=C2Cl)NC3=C(C=C(C=C3)N4CCOCC4)OC
Outline: (§1)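 Aliquots of K562 cells (2×10^6 cells/mL) treated with 10 μM compound for 30 min were heated for 3 min over 48°C-58°C. After pooling and extraction in PBS with 0.5% NP-40 at 4°C, soluble protein from a 21,000xg, 90 min spin was quantified by TMTpro 16plex LC-MS/MS with channel sums equalised. Thermal stability is expressed against control samples, from duplicates, as a log2 fold change.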

[2] = compound: CNCc1ccc(-c2[nH]c3cc(F)cc4c3c2CCNC4=O)cc1 [rucaparib]
Outline: as §1

[3] = compound: COC(=O)N[C@@H](C)CNc1nccc(-c2cn(C(C)C)nc2-c2cc(Cl)cc(NS(C)(=O)=O)c2F)n1 [encorafenib]
Outline: as §1

[4] = compound: CN1CCN(CCOc2cc(OC3CCOCC3)c3c(Nc4c(Cl)ccc5c4OCO5)ncnc3c2)CC1 [saracatinib]
Outline: as §1

[5] = compound: CN1CCN(c2nc(C3=C(c4c[nH]c5ccccc45)C(=O)NC3=O)c3ccccc3n2)CC1 [sotrastaurin]
Outline: as §1

[6] = compound: CN1CCc2c(c3ccccc3n2Cc2ccc(C(=O)NO)cc2)C1 [Tubastatin A]
Outline: as §1

[7] = compound: CNC(=O)c1ccc(Nc2ncc(C(F)(F)F)c(NCc3nccnc3N(C)S(C)(=O)=O)n2)cc1 [defactinib]
Outline: as §1

[8] = compound: CNc1nc(-c2ccc3c(N)n[nH]c3c2)cc(N2C[C@@H](C(=O)NC3CCCCC3)CC[C@H]2C)n1
Outline: as §1

[9] = compound: COC(=O)[C@H](CCSC)NC(=O)C1=C(C=C(C=C1)NC[C@H](CS)N)C2=CC=CC=C2
Outline: as §1

[10] = compound: CN1CC[C@H](c2c(O)cc(O)c3c(=O)cc(-c4ccccc4Cl)oc23)[C@H](O)C1 [alvocidib]
Outline: as §1

Measured: log2 fold change

GPNMB (UniProt Q14956)
inactive: [1] -0.221 | [2] 0.007 | [3] -0.25

HNRNPK isoform 3 (UniProt P61978)
inactive: [4] 0.04 | [5] 0.059 | [6] 0.034 | [1] -0.05 | [7] 0.096 | [2] 0.032 | [8] -0.035 | [3] -0.041 | [9] -0.028

GSTO1 (UniProt P78417)
UniProt P78417, sequence (P78417 whole entry, looked up): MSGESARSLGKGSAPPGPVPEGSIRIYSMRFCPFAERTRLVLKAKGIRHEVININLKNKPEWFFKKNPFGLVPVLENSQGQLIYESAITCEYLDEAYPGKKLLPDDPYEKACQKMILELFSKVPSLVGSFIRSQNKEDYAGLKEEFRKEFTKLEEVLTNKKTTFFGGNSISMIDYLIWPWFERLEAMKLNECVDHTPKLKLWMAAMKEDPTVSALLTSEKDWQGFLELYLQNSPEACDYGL
inactive: [4] 0.027 | [5] 0.094 | [10] -0.016 | [6] -0.021 | [1] -0.034 | [7] 0.001 | [2] -0.09 | [8] -0.004 | [3] 0.001 | [9] 0

HS1BP3 (UniProt Q53T59)
inactive: [4] 0.107 | [5] -0.078 | [10] -0.275 | [1] -0.005 | [7] -0.066 | [2] -0.038 | [3] 0.037 | [9] -0.175
active: [8] 0.371

HSPA2 (UniProt P54652)
active: [1] 0.809
inactive: [5] 0.038

FKBP7 (UniProt Q9Y680)
inactive: [4] 0.073 | [5] 0.056 | [10] 0 | [6] -0.026 | [1] 0.008 | [7] -0.032 | [2] 0.01 | [8] 0.031 | [3] 0.044 | [9] 0.036

HDAC7 isoform 5 (UniProt Q8WUI4)
inactive: [4] -0.04 | [5] -0.048 | [10] -0.185 | [1] -0.2 | [7] -0.011 | [2] -0.033 | [8] 0 | [3] -0.016 | [9] 0.012

GSE1 (UniProt Q14687)
inactive: [4] -0.077 | [10] -0.186 | [7] 0.027 | [8] -0.014
active: [9] -0.498

FAT2 (UniProt Q9NYQ8)
inactive: [4] -0.243 | [10] 0.083 | [6] 0.144 | [1] -0.206 | [7] 0.011 | [2] -0.007 | [8] 0.021 | [3] 0.094 | [9] 0.001

HBZ, A0A494C057
inactive: [1] 0.005 | [2] -0.058 | [3] -0.094

GOLGA8R (UniProt I6L899)
inactive: [4] -0.126 | [10] 0.018 | [6] 0.253 | [1] -0.148 | [7] -0.197 | [2] 0.189 | [8] 0.246 | [3] -0.098 | [9] -0.086

FYB1 isoform 3 (UniProt O15117)
inactive: [4] 0.007 | [5] -0.101 | [6] -0.018 | [1] 0 | [7] -0.112 | [2] 0.028 | [8] -0.076 | [3] 0.074 | [9] -0.01

GNL3 (UniProt Q9BVP2)
inactive: [4] -0.124 | [5] 0.03 | [10] 0.145 | [6] 0.304 | [7] 0.005 | [2] -0.052 | [8] 0.044 | [3] -0.065 | [9] 0.015

IGF2 isoform 3 (UniProt P01344)
UniProt P01344, sequence (P01344 whole entry, looked up): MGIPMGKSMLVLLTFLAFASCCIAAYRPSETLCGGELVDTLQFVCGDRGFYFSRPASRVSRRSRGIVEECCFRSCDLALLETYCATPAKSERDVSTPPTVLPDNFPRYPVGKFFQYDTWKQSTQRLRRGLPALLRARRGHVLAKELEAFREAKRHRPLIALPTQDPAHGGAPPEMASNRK
inactive: [4] 0.148 | [1] -0.033 | [7] 0.007 | [8] -0.105 | [9] 0.006

GOLGA6B (UniProt A6NDN3)
inactive: [5] 0.068 | [1] -0.066 | [7] -0.211 | [9] -0.475

GBE1 (UniProt Q04446)
inactive: [4] -0.252 | [10] -0.084 | [6] 0.055 | [1] -0.027 | [7] -0.195 | [2] -0.132 | [8] 0.076 | [3] 0.062 | [9] -0.034

FAT1 (UniProt Q14517)
UniProt Q14517, sequence (Q14517 whole entry, looked up): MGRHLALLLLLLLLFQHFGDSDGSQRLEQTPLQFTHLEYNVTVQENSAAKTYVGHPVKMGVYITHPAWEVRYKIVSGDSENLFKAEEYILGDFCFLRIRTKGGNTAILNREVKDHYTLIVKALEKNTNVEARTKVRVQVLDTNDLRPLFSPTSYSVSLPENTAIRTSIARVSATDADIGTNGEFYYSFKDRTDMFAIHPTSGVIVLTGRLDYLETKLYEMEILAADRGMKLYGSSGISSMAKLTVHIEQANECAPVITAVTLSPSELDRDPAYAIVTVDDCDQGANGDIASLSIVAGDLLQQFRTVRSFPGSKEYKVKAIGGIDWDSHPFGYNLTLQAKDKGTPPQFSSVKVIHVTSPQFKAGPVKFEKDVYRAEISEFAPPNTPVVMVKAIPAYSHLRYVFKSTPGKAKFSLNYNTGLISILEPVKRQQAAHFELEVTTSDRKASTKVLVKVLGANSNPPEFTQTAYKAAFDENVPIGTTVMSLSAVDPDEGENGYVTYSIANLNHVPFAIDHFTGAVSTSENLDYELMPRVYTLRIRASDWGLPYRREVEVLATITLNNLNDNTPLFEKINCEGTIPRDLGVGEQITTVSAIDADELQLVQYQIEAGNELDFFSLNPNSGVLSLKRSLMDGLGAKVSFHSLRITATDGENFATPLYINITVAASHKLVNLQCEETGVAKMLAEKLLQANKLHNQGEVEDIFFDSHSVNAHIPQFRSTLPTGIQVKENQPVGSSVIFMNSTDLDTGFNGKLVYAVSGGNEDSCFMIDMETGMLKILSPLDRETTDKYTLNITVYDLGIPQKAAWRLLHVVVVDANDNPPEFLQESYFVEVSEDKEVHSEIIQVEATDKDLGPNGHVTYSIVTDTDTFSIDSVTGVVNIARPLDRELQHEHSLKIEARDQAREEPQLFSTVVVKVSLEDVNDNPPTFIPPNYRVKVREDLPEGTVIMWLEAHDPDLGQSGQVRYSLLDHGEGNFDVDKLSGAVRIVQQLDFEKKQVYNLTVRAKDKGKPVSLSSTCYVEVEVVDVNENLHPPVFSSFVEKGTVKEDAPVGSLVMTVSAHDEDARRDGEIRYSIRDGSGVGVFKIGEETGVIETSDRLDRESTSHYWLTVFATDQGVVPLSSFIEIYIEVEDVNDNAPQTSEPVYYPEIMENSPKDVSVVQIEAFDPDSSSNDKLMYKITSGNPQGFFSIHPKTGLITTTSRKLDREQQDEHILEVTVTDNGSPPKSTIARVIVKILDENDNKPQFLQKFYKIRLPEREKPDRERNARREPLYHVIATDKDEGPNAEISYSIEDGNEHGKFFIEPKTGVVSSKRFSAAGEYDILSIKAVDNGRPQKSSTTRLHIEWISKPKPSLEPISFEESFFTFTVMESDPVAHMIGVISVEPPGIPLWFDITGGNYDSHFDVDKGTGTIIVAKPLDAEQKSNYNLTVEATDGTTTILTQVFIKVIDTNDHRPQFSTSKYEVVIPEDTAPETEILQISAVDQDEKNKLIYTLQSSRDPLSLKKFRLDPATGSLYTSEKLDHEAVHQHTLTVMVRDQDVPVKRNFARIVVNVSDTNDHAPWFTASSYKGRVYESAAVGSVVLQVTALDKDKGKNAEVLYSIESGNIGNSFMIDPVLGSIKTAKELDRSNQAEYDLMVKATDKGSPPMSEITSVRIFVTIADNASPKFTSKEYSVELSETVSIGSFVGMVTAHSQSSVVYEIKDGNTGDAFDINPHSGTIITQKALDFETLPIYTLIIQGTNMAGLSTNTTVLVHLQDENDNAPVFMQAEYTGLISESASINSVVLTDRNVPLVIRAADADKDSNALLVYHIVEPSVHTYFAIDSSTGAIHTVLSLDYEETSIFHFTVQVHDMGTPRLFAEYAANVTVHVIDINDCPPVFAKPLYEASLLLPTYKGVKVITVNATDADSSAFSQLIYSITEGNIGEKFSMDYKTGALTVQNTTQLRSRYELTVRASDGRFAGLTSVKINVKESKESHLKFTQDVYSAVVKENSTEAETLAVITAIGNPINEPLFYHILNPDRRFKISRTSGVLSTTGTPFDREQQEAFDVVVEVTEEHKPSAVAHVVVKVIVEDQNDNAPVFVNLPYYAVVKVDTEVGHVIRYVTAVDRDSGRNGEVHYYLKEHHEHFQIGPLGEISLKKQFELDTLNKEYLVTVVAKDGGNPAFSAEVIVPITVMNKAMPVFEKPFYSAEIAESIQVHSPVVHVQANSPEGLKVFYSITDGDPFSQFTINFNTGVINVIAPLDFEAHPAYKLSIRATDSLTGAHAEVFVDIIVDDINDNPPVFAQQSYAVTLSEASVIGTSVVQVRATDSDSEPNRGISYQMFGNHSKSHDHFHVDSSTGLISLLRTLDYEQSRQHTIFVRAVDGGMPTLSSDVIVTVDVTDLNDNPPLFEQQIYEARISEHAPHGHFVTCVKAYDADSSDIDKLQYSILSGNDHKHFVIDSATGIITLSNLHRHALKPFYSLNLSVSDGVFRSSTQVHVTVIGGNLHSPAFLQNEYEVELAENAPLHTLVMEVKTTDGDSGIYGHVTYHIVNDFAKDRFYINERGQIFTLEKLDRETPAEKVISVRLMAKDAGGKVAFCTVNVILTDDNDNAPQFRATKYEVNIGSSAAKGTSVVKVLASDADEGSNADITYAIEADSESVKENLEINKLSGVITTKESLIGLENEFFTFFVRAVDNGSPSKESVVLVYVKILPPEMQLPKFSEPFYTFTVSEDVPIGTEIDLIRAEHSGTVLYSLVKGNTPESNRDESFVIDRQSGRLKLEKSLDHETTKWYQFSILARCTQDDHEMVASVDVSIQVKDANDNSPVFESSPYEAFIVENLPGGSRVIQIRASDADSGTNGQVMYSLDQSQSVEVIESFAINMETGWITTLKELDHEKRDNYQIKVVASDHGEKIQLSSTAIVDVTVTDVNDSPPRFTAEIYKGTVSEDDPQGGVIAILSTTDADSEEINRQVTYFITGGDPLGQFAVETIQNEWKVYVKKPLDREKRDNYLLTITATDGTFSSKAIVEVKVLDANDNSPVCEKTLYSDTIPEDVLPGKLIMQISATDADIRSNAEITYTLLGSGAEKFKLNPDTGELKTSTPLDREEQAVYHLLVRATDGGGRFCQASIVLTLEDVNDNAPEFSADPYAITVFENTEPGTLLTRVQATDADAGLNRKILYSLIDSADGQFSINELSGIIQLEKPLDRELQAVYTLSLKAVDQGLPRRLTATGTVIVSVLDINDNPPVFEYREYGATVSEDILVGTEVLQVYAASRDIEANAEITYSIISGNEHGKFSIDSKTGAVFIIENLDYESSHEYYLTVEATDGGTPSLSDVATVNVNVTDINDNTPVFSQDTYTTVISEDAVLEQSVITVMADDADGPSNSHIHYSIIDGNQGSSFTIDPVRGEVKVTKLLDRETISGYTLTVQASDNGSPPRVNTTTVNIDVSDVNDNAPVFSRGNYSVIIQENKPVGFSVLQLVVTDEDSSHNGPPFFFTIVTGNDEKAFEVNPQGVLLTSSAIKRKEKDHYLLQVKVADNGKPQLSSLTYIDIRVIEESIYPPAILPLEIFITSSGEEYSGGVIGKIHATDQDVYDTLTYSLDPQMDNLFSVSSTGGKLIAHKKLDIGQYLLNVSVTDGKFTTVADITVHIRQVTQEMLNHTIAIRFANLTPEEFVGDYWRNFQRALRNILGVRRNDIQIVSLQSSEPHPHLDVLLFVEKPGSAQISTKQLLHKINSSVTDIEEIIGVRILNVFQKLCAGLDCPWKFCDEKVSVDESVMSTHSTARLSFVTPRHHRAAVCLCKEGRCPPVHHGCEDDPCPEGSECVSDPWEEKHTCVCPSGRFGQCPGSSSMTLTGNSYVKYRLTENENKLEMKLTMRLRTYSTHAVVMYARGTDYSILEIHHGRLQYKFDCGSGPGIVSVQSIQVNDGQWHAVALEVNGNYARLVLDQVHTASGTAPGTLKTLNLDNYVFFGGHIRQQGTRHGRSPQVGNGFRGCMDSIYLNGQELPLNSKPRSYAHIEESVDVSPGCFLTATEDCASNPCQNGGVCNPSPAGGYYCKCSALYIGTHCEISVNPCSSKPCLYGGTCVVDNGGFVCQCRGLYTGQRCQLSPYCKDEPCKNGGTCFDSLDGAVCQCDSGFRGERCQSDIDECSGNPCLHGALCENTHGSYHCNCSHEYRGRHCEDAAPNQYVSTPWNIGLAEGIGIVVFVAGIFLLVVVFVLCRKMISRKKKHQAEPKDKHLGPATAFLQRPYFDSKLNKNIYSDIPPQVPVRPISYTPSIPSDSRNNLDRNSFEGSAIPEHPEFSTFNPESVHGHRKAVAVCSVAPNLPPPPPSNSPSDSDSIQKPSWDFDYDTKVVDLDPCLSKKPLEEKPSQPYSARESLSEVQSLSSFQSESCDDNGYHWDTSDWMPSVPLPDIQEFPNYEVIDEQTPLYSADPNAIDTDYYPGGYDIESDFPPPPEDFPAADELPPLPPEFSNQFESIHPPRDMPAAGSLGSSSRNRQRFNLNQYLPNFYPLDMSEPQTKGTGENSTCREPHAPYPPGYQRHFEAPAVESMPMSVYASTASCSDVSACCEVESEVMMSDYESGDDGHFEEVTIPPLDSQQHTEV
inactive: [4] -0.085 | [5] -0.072 | [10] 0.021 | [6] -0.031 | [1] -0.041 | [7] -0.05 | [8] -0.094 | [9] -0.087

FIZ1 (UniProt Q96SL8)
inactive: [4] 0.149 | [5] 0 | [10] 0.141 | [7] 0.06 | [2] -0.012 | [8] -0.095 | [3] 0.069 | [9] 0.108

GPD1 (UniProt P21695)
inactive: [4] -0.005 | [5] 0.065 | [10] 0.131 | [6] -0.027 | [1] -0.298 | [7] -0.072 | [8] 0.05 | [9] 0.016

HDAC10 (UniProt Q969S8)
inactive: [4] -0.04 | [10] 0.011 | [6] 0.458 | [1] 0.108 | [7] 0.067 | [2] 0.024 | [8] -0.02 | [3] 0.024 | [9] -0.137

GEMIN2 (UniProt O14893)
inactive: [4] 0.001 | [5] 0.067 | [10] 0.009 | [7] -0.041 | [2] 0.136 | [8] 0.013 | [3] 0.151 | [9] 0.072

FMR1 (UniProt Q06787)
inactive: [5] -0.105 | [10] 0.046 | [1] 0.006 | [2] 0.19 | [3] 0.04

HSPA8 (UniProt E9PN89)
inactive: [5] 0.105 | [10] 0.281 | [6] -0.018 | [1] -0.057 | [7] 0.044 | [2] 0.101 | [3] 0.023 | [9] -0.036

GAGE12F (UniProt P0CL80)
UniProt P0CL80, sequence (P0CL80 whole entry, looked up): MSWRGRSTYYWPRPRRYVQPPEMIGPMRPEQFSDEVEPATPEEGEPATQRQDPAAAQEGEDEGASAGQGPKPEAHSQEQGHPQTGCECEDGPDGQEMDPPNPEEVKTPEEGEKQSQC
inactive: [4] 0.007 | [5] 0.053 | [10] 0.052 | [6] 0.009 | [1] -0.081 | [7] 0.095 | [2] 0.033 | [8] -0.051 | [3] -0.031 | [9] -0.02

FUNDC1 (UniProt Q8IVP5)
inactive: [5] 0.049
